Results on seven compounds are retold here after PubChem BioAssay (Tox21).

The structures appear in SMILES notation. “And” between values parts separate entries of the source, which are not always exact repeats. Equal entries are not always repeated. Inconclusive results are not listed. The source holds several records for some structures; these can differ, active in one and inactive in another. The source made the active and inactive calls. Unless noted, calls come from the whole dose curve; as a rule, active = well fitted curve in the direction sought with a large enough effect in the repeat runs; inconclusive = weak or mixed curves; inactive = no such curve, though single readings can be large; an effect the other way counts as inactive or inconclusive.

Experiment [1] in a line: qHTS RealTime-Glo MT Cell Viability Assay in HEK293 cells - 0 hour (AID 1224880). Note: top concentration of the series differs between compounds; nearly all actives have a fitted effect of over 45% in size. Put shortly:
(§1)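 Kinetic, non-lysing viability readout. Seed HEK293 (600/well) with reagent, incubate 5 h at 37 C/5% CO2, pin 23 nL compound in DMSO, incubate at 37 C, read luminescence at 0, 8, 16, 24, 32, 40 h.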
(In general: Quantitative high-throughput screening tests each substance at several concentrations.)

A short description of experiment [2]: A CellTox Green Cytotoxicity Assay to monitor cytotoxicity in HEK293 cells - 32 hour (AID 1224881). Note: nearly all actives have a fitted effect of over 40% in size. Put shortly:
(§2)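 Real-time, in one plate: 600 HEK293 cells/well with dead-cell DNA dye, pinned compound after 5 h, 37 C incubation over 40 h; viable cells give no appreciable fluorescence.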

Experiment [3] is described as follows: A CellTox Green Cytotoxicity Assay to monitor cytotoxicity in HepG2 cells - 0 hour (AID 1224882). Note: nearly all actives have a fitted effect of over 35% in size. Put shortly:
(§3)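 Cytotoxicity was tracked as dead-cell DNA fluorescence in HepG2 cells treated with test compounds at 37 C; each time-point value comes from one kinetic series spanning 0, 8, 16, 24, 32 and 40 h.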

Experiment [4] can be described thus: A CellTox Green Cytotoxicity Assay to monitor cytotoxicity in HepG2 cells - 32 hour (AID 1224883). Note: nearly all actives have a fitted effect of over 50% in size. Put shortly: as §3
Experiment [5] in a line: A CellTox Green Cytotoxicity Assay to monitor cytotoxicity in HEK293 cells - 8 hour (AID 1224884). Note: nearly all actives have a fitted effect of over 35% in size. An outline of the steps:
as §2

The nature of experiment [6]: qHTS RealTime-Glo MT Cell Viability Assay in HepG2 cells - 16 hour (AID 1224885). Note: nearly all actives have a fitted effect of over 50% in size. Put shortly:
(§4)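 HepG2 cells (600/well) were dispensed with RealTime-Glo reagents, incubated 5 h at 37 °C, then treated with compounds in DMSO for up to 40 h. Nonlytic NanoLuc luminescence reflecting viable cells was read at each stated time point.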

The nature of experiment [7]: qHTS RealTime-Glo MT Cell Viability Assay in HEK293 cells - 24 hour (AID 1224886). Note: nearly all actives have a fitted effect of over 50% in size. Note: potency is the fitted concentration of half-maximal effect. Put shortly: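 HEK293 cells seeded with NanoLuc/prosubstrate reagent, rested 5 h at 37 C, then dosed and kept at 37 C up to 40 h. Nonlytic real-time luminescence from viable cells read at 0, 8, 16, 24, 32 and 40 h.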
Experiment [8] can be described thus: qHTS RealTime-Glo MT Cell Viability Assay in HEK293 cells - 8 hour (AID 1224887). Note: nearly all actives have a fitted effect of over 50% in size. Note: potency is the fitted concentration of half-maximal effect. An outline of the steps: as §1
The nature of experiment [9]: A CellTox Green Cytotoxicity Assay to monitor cytotoxicity in HEK293 cells - 16 hour (AID 1224888). Note: nearly all actives have a fitted effect of over 35% in size. An outline of the steps: as §2
Experiment [10] can be described thus: qHTS RealTime-Glo MT Cell Viability Assay in HepG2 cells - 0 hour (AID 1224889). Note: nearly all actives have a fitted effect of over 50% in size. An outline of the steps:
as §4

Experiment [11] is described as follows: A CellTox Green Cytotoxicity Assay to monitor cytotoxicity in HepG2 cells - 8 hour (AID 1224890). Note: nearly all actives have a fitted effect of over 45% in size. Note: potency is the fitted concentration of half-maximal effect. Put shortly: as §3
The nature of experiment [12]: qHTS assay to identify small molecule antagonists of the estrogen receptor alpha (ER-alpha) signaling pathway using the BG1 cell line in the presence of 0.1 nM 17-beta-estradiol - cell viability counter screen (AID 1259241). Note: nearly all actives have a fitted effect of over 40% in size. An outline of the steps:
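VM7Luc4E2 cells (endogenous full-length ER-alpha, 4xERE-luciferase), cultured 5 days in charcoal-stripped serum, exposed to compounds with 0.1 nM 17beta-estradiol (final) for 22 hr at 37C. Viability read in same wells as live-cell protease fluorescence after 30 min.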

Experiment [13] can be described thus: qHTS assay to identify small molecule antagonists of the androgen receptor (AR) signaling pathway using the MDA cell line in the presence of 0.5 nM R1881 - cell viability counter screen (AID 1259242). Note: nearly all actives have a fitted effect of over 45% in size. An outline of the steps:
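Cells seeded at 3,000/well and allowed 5 hr at 37C, 0% CO2 before compound transfer and R1881 (0.5 nM final) addition; 16 hr later, live-cell protease fluorescence indicated cytotoxicity.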

The nature of experiment [14]: qHTS assay to identify small molecule HDAC inhibitors (AID 1259364). Note: potency is the fitted concentration of half-maximal effect.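 Note: wild-type HCT-116 cells with endogenous class I/II HDAC activity; nearly all actives have a fitted effect of over 45% in size.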 An outline of the steps:
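HCT-116 wt cells, 1,500/well, overnight attach. Compounds (DMSO) 2 h, 37 °C. HDAC-Glo I/II, 30 min RT. Luminescence.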

Experiment [15] can be described thus: qHTS assay to identify small molecule HDAC inhibitors - cell viability counter screen (AID 1259365). An outline of the steps: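 Wild-type HCT-116 cells, 1,500/well, cultured overnight, then compound-treated 2 h at 37 C. Viability measured as ATP luminescence with CellTiter-Glo after 30 min at room temperature.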
A short description of experiment [16]: qHTS assay to identify small molecule agonists of the sonic hedgehog signaling (Shh) pathway - cell viability counter screen (AID 1259366). Note: nearly all actives have a fitted effect of over 50% in size. Put shortly:
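NIH/3T3-derived Gli1-Luc reporter cells, 2,000 per well, received compound after 4 h and were treated about 23 h at 37C. Viability measured in the same wells by CellTiter-Fluor fluorescence after 1 h.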

Experiment [17] in a line: qHTS assay to identify small molecule antagonists of the sonic hedgehog signaling (Shh) pathway - cell viability counter screen (AID 1259367). Note: nearly all actives have a fitted effect of over 55% in size. An outline of the steps: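 Conditioned medium drove Shh signaling in 3T3 Gli1-Luc cells exposed to compounds at 37C and 5% CO2. Viability was determined from CellTiter-Fluor fluorescence, with reagent incubated 1 hr after 23 hr of treatment.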

Experiment [18] is described as follows: qHTS assay to identify small molecule phospholipidosis (PLD) inducers (AID 1259344; active = well fitted curve in the direction sought with a large enough effect; an effect the other way counts as inactive or inconclusive). An outline of the steps: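 After 4 h attachment on collagen I, HepG2 cells were dosed with compound alongside LipidTOX Red, kept 24 h at 37 C, fixed, and imaged for lamellar phospholipid pits.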
The target of experiment [19] is Androgen receptor (Homo sapiens) (UniProt P10275). Kind of experiment: qHTS assay to identify small molecule antagonists of the androgen receptor (AR) signaling pathway using the MDA cell line in the presence of 0.5 nM R1881 (AID 1259243). Note: nearly all actives have a fitted effect of over 50% in size. An outline of the steps: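 Luminescence from an AR/GR-responsive MMTV-luciferase construct in MDA-kb2 breast carcinoma cells, read 30 min after ONE-Glo, following 16 hr co-treatment with compounds and 0.5 nM R1881.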
Androgen receptor (Homo sapiens), sequence (P10275 whole entry, looked up): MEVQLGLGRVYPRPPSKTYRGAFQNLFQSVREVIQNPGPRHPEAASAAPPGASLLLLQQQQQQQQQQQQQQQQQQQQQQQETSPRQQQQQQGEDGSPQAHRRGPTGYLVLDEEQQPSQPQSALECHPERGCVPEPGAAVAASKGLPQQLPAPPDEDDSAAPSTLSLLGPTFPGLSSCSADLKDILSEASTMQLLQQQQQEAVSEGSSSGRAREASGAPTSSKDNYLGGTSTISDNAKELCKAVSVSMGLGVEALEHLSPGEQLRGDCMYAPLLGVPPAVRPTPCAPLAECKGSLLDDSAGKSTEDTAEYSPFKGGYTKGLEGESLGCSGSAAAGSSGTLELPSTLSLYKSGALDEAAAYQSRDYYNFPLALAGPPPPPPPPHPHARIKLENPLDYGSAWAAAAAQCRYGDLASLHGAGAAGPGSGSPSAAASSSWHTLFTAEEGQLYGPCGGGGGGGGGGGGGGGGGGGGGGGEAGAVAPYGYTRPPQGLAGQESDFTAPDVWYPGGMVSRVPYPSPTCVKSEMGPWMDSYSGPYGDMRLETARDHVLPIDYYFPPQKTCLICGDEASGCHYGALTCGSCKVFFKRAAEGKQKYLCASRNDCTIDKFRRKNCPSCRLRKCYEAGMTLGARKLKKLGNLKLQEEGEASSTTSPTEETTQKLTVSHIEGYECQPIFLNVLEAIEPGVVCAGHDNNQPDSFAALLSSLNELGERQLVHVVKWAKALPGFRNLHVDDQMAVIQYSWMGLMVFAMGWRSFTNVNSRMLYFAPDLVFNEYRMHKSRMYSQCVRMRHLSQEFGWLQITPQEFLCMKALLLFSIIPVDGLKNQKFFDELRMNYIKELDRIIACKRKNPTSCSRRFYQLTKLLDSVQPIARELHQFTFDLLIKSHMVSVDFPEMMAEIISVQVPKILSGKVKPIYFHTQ

Experiment [20] has as its target Estrogen receptor (Homo sapiens) (UniProt P03372). Kind of experiment: qHTS assay to identify small molecule antagonists of the estrogen receptor alpha (ER-alpha) signaling pathway using the BG1 cell line in the presence of 0.1 nM 17-beta-estradiol (AID 1259244). Note: nearly all actives have a fitted effect of over 50% in size. Put shortly:
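Luciferase signal from VM7Luc4E2 ERE-reporter cells, co-dosed with test compound and 0.1 nM final 17beta-estradiol for 22 h, read with ONE-Glo.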

Estrogen receptor (Homo sapiens), sequence (P03372 whole entry, looked up): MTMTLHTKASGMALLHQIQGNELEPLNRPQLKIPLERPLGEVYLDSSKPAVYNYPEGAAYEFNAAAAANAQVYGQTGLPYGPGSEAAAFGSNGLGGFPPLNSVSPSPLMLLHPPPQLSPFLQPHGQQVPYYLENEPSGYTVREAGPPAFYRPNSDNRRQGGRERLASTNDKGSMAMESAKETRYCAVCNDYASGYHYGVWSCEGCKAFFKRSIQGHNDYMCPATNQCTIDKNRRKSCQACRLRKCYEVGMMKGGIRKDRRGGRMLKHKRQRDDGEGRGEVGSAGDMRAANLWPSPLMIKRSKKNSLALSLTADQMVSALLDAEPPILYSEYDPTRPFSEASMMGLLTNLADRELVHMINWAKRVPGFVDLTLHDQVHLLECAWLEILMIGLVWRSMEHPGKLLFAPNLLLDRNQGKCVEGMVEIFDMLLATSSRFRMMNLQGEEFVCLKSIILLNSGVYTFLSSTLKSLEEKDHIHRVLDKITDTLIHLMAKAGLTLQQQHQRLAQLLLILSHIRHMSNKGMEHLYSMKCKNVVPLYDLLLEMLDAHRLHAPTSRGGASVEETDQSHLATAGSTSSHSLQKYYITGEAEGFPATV

On to `CN(C)c1cccc(O)c1`, for which the Potency entry in experiment [1], in experiment [2], in experiment [3], in experiment [4], in experiment [5] and in experiment [6] was “inactive” throughout. Besides, the Potency entry in experiment [7], in experiment [8], in experiment [9], in [10], in [12] and in [13] was “inactive” each time. Besides, the Potency entry in experiment [14], in experiment [16] and in experiment [17] was “inactive” in each case. Further, the Potency entry in [11] was “inactive and 54.9 µM (active)”. The compound was classed as inactive in experiment [15].
In the case of `Cc1cc(O)cc(C)c1Cl`, the Potency entry in experiment [1], in experiment [2], in experiment [3], in [4], in experiment [5] and in experiment [6] was “inactive” each time. Besides, the Potency entry in experiment [7], in experiment [8], in experiment [9], in experiment [10], in experiment [11] and in [12] was “inactive” in each case. For the same compound, the Potency entry in experiment [13], in experiment [14], in experiment [16] and in experiment [17] was “inactive” in each case. Besides, the compound was classed as inactive in experiment [18] and in experiment [15].
In the case of `C[C@@H]1O[C@@H](OC[C@H]2O[C@@H](Oc3c(-c4ccc(O)c(O)c4)oc4cc(O)cc(O)c4c3=O)[C@H](O)[C@@H](O)[C@@H]2O)[C@H](O)[C@H](O)[C@H]1O`, the Potency entry in experiment [1], in [2], in experiment [3], in [4], in [5] and in experiment [6] was “inactive” throughout. In addition, the Potency result in [7], in experiment [8], in [9], in experiment [10], in experiment [11] and in experiment [12] was “inactive” in each case. The Potency result in experiment [13], in experiment [14], in [16] and in experiment [17] was “inactive” each time. Further, the outcome in [19], in experiment [18] and in experiment [15] was inactive.
`Cc1ccc(N)c(S(=O)(=O)O)c1`: the Potency result in experiment [1], in [2], in experiment [3], in [4], in experiment [5] and in [6] was “inactive” in each case. In addition, the Potency result in experiment [7], in experiment [8], in [9], in [10], in experiment [11] and in [12] was “inactive” throughout. Further, the Potency result in experiment [13], in experiment [14], in experiment [16] and in [17] was “inactive” each time. For the same compound, the outcome in experiment [15] was inactive.
As for `COC(=O)c1ccccc1O`, the Potency result in [1], in [2], in experiment [3], in [4], in [5] and in [6] was “inactive” in each case. Further, the Potency result in [7], in experiment [8], in [9], in experiment [10], in [11] and in [12] was “inactive” throughout. The Potency entry in experiment [13], in experiment [20], in experiment [14], in [16] and in [17] was “inactive” each time. The result in [18] and in experiment [15] was inactive.
On to `Oc1ccc(OCc2ccccc2)cc1`, for which the Potency result in [1], in [2], in experiment [3], in experiment [4], in [5] and in experiment [6] was “inactive” each time. In addition, the Potency entry in [9], in experiment [10], in [11], in [12], in [13] and in experiment [20] was “inactive” each time. Further, the Potency entry in [16] and in experiment [17] was “inactive” in each case. In addition, the Potency was 853 nM (active) and inactive in experiment [7]; 853 nM (active) and inactive in [8]; 6.71 µM (active) and inactive in experiment [14]. Further, the compound was called inactive in experiment [18] and in experiment [15].
Regarding `CCCCCCC(C)(C)S`, the Potency result in [1], in experiment [2], in experiment [3], in experiment [4], in experiment [5] and in [6] was “inactive” in each case. Also, the Potency result in experiment [7], in experiment [8], in experiment [9], in [10], in [11] and in [12] was “inactive” throughout. For the same compound, the Potency entry in experiment [13], in experiment [14], in experiment [16] and in [17] was “inactive” each time. In addition, the outcome in [15] was inactive.
